The source of these data is PubChem BioAssay (NCATS).

“And” between values parts separate entries of the source, which are not always exact repeats. Equal values may be shown once. Results filed as inconclusive are left out. The source made the active and inactive calls. Unless noted, calls follow the shape of the dose curve; as a rule, active = well fitted curve in the direction sought with a large enough effect; inconclusive = small, poorly fitted or top-dose-only effect, or another doubt; inactive = no such curve, though single readings can be large; an effect the other way counts as inactive or inconclusive.

A short description of test [1]: Cell Viability - Jurkat (AID 426;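 active = dose-dependent loss of cell ATP signal giving a full or clear fitted curve, ranked by lower potency value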; also: potency is read from the fitted curve at half-maximal effect). The note with it: qHTS. In a few lines: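 Jurkat (clone E6-1, human T-cell leukemia) cells, 5000/well in complete medium, were exposed to compound for 40 hr at 37 °C. Viability was read as intracellular ATP by CellTiter-Glo luminescence; AC50 came from Hill fits of concentration-response data.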
For orientation: Quantitative high-throughput screening tests each substance at several concentrations.

Test [2] is described as follows: Cell Viability - Hek293 (AID 427;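 active = compounds whose dose-response curve shows a full or clear partial loss of cell viability, called from curve shape rather than a numeric limit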;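 also: potency is read from the fitted curve at half-maximal effect; cells exposed to compound for 40 hours at 37 °C before reading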). Particulars: qHTS. In short, it runs like this:
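HEK293 cells in complete medium were exposed to compound for 40 hr at 37 °C, then cellular ATP was read by CellTiter-Glo luminescence. Data were normalized to DMSO (basal) and 100 uM tamoxifen (100% inhibition), and AC50 came from Hill fits.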

Test [3] in a line: Cell Viability - H-4-II-E (AID 543). Also: % is scaled to controls: 0 for no effect and ±100 for the full control effect; nearly all actives have a fitted effect of over 35% in size. Particulars: H-4-II-E rat hepatoma viability; series mostly up to 92.2 µM. In short, it runs like this:
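Rat hepatoma H-4-II-E cells (1500/well) were plated, incubated 5 hr at 37 °C, then exposed to compounds for 40 hr at 37 °C. Cellular ATP was read by CellTiter-Glo luminescence; AC50 came from Hill-equation fits of concentration-response data.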

Test [4] can be described thus: Cell Viability - LYMP2-004 (AID 966).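 Also: plate controls were DMSO only for no effect and tetraoctylammonium bromide control for full effect; nearly all actives have a fitted effect of over 65% in size.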 Particulars: LYMP2-004 lymphoblastoid cell viability, qHTS; series mostly up to 92.2 µM. In a few lines: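 Human lymphoblastoid cells (2500/well) in complete medium were treated with compounds for 24 hr at 37 C, then intracellular ATP was measured by CellTiter-Glo luminescence. AC50 values came from Hill-equation fits of concentration-response data.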

Test [5] has as its target Glucocorticoid receptor (Homo sapiens) (UniProt P04150). Put plainly: qHTS assay for small molecule agonists of glucocorticoid receptor signaling (AID 588532; active = well fitted curve in the direction sought with a large enough effect in the signal ratio, with a control signal flat; the % refers to the signal ratio;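 also: 100% = dexamethasone at 0.1 µM and 0% = DMSO only wells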). Particulars: HeLa MMTV-bla, beta-lactamase ratio, agonist, 18 h; stronger effect = higher value; percent of dexamethasone control, DMSO zero. In short, it runs like this:
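MMTV-bla HeLa, beta-lactamase reporter; medium with 1% charcoal/dextran-stripped FBS; cpds up to 92 uM, 18 h, 37 C; CCF4 readout 460/530 nm; Hill fit → EC50, efficacy vs 0.1 uM dexamethasone = 100%.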

For test [6] the target is unchanged. Briefly: qHTS assay for small molecule antagonists of glucocorticoid receptor signaling (AID 588533; active = well fitted inhibition curve with a large enough effect in the signal ratio, with a control signal flat, not every such curve was filed as active; the % refers to the signal ratio;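 also: cells stimulated with 2 nM dexamethasone as agonist; % is scaled to controls: 0 for no effect and ±100 for the full control effect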). The note with it: HeLa MMTV-bla, GRE beta-lactamase ratio, antagonist mode, 18 h; series mostly up to 76.8 µM. In short, it runs like this:
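Antagonist-mode qHTS: compound titrations added to GRE-bla HeLa cells, then dexamethasone 2 nM final; 18 h, 37 C. CCF4 FRET fluorescence normalized to dexamethasone and DMSO; IC50 from Hill fit.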

For test [7], the target named is Peroxisome proliferator-activated receptor gamma (Homo sapiens) (UniProt P37231). Put plainly: qHTS assay for small molecule agonists of peroxisome proliferator-activated receptor gamma signaling (AID 588536; active = well fitted curve in the direction sought with a large enough effect in the signal ratio, with a control signal flat, not every such curve was filed as active; the % refers to the signal ratio;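 also: 0% = DMSO basal wells and 100% = rosiglitazone at 2 µM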). The note with it: HEK293 PPARg-UAS-bla, beta-lactamase ratio, 16 h, percent of rosiglitazone response, DMSO as zero; series mostly up to 76.7 µM. In short, it runs like this:
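GeneBLAzer PPAR-gamma-UAS-bla HEK293 cells in 1% charcoal/dextran-treated FBS medium were treated 16 h at 37 C with compounds. Beta-lactamase activity was read by CCF4 ratio (460/530 nm). Response was normalized to 2 uM rosiglitazone (100%) and DMSO, then Hill-fitted for EC50 and efficacy.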

The nature of test [8]: qHTS assay for small molecule agonists of the antioxidant response element (ARE) signaling pathway (AID 651741; active = well fitted activation curve with a large enough effect in the signal ratio; the % refers to the signal ratio; also: potency is read from the fitted curve at half-maximal effect; as to activation: % of control where 0% means no effect). The note with it: HepG2 ARE-bla reporter, beta-lactamase FRET ratio, 16 h; series mostly up to 96 µM. In a few lines: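 ARE-bla HepG2 cells (beta-lactamase reporter under ARE control) were plated at 2,000 cells/well, preincubated 5 h at 37 C/5% CO2, then treated with DMSO-dissolved compounds for 16 h at 37 C; LiveBLAzer B/G FRET substrate added, fluorescence read after 2 h at room temperature.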

Test [9] is described as follows: qHTS assay for small molecule disruptors of the mitochondrial membrane potential - 5 hr assay (AID 651755; calls by dose curve; also: nearly all actives have a fitted effect of over 40% in size; also: potency is read from the fitted curve at half-maximal effect). Particulars: JC-1-type ratio dye; series mostly up to 92.2 µM. In short, it runs like this:
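HepG2 cells, attached overnight at 37C, were exposed to compound or DMSO for 5 hr at 37C, 5% CO2. Mito-MPS dye was then added for 30 min, and fluorescence read at 490/535 nm (monomers) and 540/590 nm (aggregates).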

The nature of test [10]: qHTS assay for small molecule agonists of the antioxidant response element (ARE) signaling pathway measured by Nrf2-dependant transcriptional activity (AID 720636; active = well fitted curve in the direction sought with a large enough effect in the repeat runs; an effect the other way counts as inactive or inconclusive; also: potency is read from the fitted curve at half-maximal effect; as to activation: % of control where 0% means no effect). The note with it: ARE-luc HepG2, Nrf2 luciferase reporter, 16 h; series mostly up to 92.4 µM. In a few lines: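 ARE-luc HepG2 cells carrying an Nrf2-responsive luciferase reporter were plated in medium with 1% dialyzed FBS, left 6 hr at 37 C to attach, then exposed to compound for 16 hr. Luciferase luminescence was read after ONE-Glo addition.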

Test [11] in a line: Cell Viability - NIH 3T3 (AID 541). Also: nearly all actives have a fitted effect of over 25% in size. Also: potency is read from the fitted curve at half-maximal effect.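 As to activity change, negative = cytotoxicity: plate controls were DMSO alone for no effect and tamoxifen positive control for full effect.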 The note with it: NIH 3T3 cell viability, qHTS; activity change, negative = cytotoxicity: at 92.2 µM (top of the series). In short, it runs like this:
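NIH 3T3 mouse embryo fibroblasts (1000 cells/well) were plated in complete medium and treated with compound for 40 hr at 37 °C. Viability was read as intracellular ATP by CellTiter-Glo luminescence; AC50 values came from Hill-equation fits of concentration-response data.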

A short description of test [12]: MultiTox-Fluor Cytotoxicity Assay - LYMP1-001 - Live Cells (AID 947).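 Also: 0% = DMSO only and full inhibition = tetraoctylammonium bromide control.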 Particulars: LYMP1-001 lymphoblastoid cells, live-cell protease fluorescence viability; series mostly up to 92.2 µM.
Test [13] addresses Estrogen receptor (Homo sapiens) (UniProt P03372). Put plainly: qHTS assay for small molecule antagonists of estrogen receptor alpha signaling (AID 588513; active = well fitted curve in the direction sought with a large enough effect in the signal ratio, with a control signal flat, not every such curve was filed as active; the % refers to the signal ratio; also: % is scaled to controls: 0 for no effect and ±100 for the full control effect). The note with it: ER-alpha-UAS-bla HEK293, beta-lactamase ratio, antagonist mode; series mostly up to 76.9 µM. In short, it runs like this:
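ER-alpha-UAS-bla GripTite HEK 293 cells in medium with 2% charcoal/dextran-treated FBS were preincubated 4 h at 37 C, dosed with compound (1:2 titration), stimulated with 0.5nM 17-beta-estradiol for 18 h, then read by CCF4 beta-lactamase fluorescence.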

For test [14] the target is unchanged. Briefly: qHTS assay for small molecule agonists of estrogen receptor alpha signaling (AID 588514; calls by dose curve;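 also: 0% = vehicle only and 100% = reference agonist; nearly all actives have a fitted effect of over 70% in size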). Particulars: ER-alpha-UAS-bla HEK293, beta-lactamase ratio, 18 h; series mostly up to 76.8 µM. In short, it runs like this:
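ER-alpha-UAS-bla GripTite HEK 293 cells in medium with 2% charcoal/dextran-treated FBS were treated with compound titrations at 37 C for 18 hrs; beta-lactamase reporter read by CCF4 fluorescence after 2 hrs at RT.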

Test [15] in a line: qHTS assay for small molecule antagonists of peroxisome proliferator-activated receptor delta signaling (AID 588535; active = well fitted inhibition curve with a large enough effect in the signal ratio, with a control signal flat, not every such curve was filed as active; the % refers to the signal ratio;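 as to max response: cells co-treated with a PPAR-delta agonist as stimulator during compound exposure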). Particulars: HEK293T PPARd-UAS-bla, beta-lactamase FRET ratio, 18 h; 460 nm channel. In a few lines:
(§1)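 GeneBLAzer PPAR-delta-UAS-bla HEK293T cells in medium with 2% charcoal/dextran FBS were preincubated 5 hrs at 37 C, then given compounds, incubated 18 hrs at 37 C, and read by CCF4 beta-lactamase fluorescence; IC50 from Hill fits.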

Test [16] concerns the target Peroxisome proliferator-activated receptor delta (Homo sapiens) (UniProt Q03181). The test is described as above. The note with it: HEK293T PPARd-UAS-bla, beta-lactamase FRET ratio, 18 h; series mostly up to 76.7 µM. In a few lines:
as §1

The target of test [17] is Peroxisome proliferator-activated receptor gamma (Homo sapiens) (UniProt P37231). Briefly: qHTS assay for small molecule antagonists of peroxisome proliferator-activated receptor gamma signaling (AID 588537; active = well fitted inhibition curve with a large enough effect in the signal ratio, with a control signal flat, not every such curve was filed as active; the % refers to the signal ratio;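 also: reporter cells co-stimulated with 50 nM rosiglitazone agonist during compound treatment; % of control where 0% means no effect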). Particulars: HEK293 PPARg-UAS-bla, beta-lactamase ratio, antagonist mode; series mostly up to 76.8 µM. In short, it runs like this:
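PPAR-gamma-UAS-bla HEK293 cells (3000/well, 1% charcoal/dextran-stripped FBS) were preincubated 6-6.5 h at 37 C, given titrated compounds, then stimulated with 50 nM rosiglitazone for 16 h. Beta-lactamase activity was read with CCF4 dye; IC50 came from Hill fits.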

Test [18] is described as follows: qHTS assay for environmental chemicals that activate the Aryl hydrocarbon Receptor (AhR) signaling pathway (AID 651777). Also: nearly all actives have a fitted effect of over 15% in size. Also: potency is read from the fitted curve at half-maximal effect. As to activation: % of control where 0% means no effect. The note with it: 1A2-DRE human hepatoma cells, luciferase, 24 h; activation: stronger effect = higher value. In short, it runs like this:
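Human hepatoma 1A2-DRE cells, stably carrying a dioxin response element and CYP1A2 promoter driving luciferase, were exposed to compounds for 24 hr at 37 C and 5% CO2. Luciferase signal was then read after 30 min One-Glo at room temperature.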

A short description of test [19]: Cell Viability - BJ (AID 421; calls by dose curve;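 also: potency is read from the fitted curve at half-maximal effect; cells exposed to compound for 40 hours at 37 °C before readout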). The note with it: BJ fibroblast viability, qHTS. In a few lines:
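Normal human BJ foreskin fibroblasts, 1500/well in complete medium, treated 40 hr at 37 °C. Cellular ATP by CellTiter-Glo luminescence; normalized to DMSO and 100 uM tamoxifen, AC50 from Hill fit.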

The target of test [20] is Retinoic acid receptor RXR-alpha (Homo sapiens) (UniProt P19793). Briefly: qHTS assay for small molecule agonists of retinoid X receptor alpha signaling (AID 588544; calls by dose curve;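 also: 0% = DMSO basal wells and 100% = reference agonist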). Particulars: HEK293T RXRa-UAS-bla, beta-lactamase reporter, 18 h; series mostly up to 76.7 µM.
Sequence of Retinoic acid receptor RXR-alpha (Homo sapiens) (P19793 whole entry, looked up): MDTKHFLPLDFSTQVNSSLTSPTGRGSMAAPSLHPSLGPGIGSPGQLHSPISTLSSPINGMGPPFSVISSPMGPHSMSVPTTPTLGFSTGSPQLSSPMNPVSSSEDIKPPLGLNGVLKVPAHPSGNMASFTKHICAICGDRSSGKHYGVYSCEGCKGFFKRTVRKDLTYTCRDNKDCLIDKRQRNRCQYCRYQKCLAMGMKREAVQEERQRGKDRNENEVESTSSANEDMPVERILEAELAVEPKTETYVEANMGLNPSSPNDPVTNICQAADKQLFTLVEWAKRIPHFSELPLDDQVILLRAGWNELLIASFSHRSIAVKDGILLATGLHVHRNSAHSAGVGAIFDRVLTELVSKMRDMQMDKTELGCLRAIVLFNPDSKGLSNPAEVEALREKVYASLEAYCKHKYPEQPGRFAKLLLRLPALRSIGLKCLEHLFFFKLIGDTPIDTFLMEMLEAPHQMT

Sequence of Peroxisome proliferator-activated receptor gamma (Homo sapiens) (P37231 whole entry, looked up): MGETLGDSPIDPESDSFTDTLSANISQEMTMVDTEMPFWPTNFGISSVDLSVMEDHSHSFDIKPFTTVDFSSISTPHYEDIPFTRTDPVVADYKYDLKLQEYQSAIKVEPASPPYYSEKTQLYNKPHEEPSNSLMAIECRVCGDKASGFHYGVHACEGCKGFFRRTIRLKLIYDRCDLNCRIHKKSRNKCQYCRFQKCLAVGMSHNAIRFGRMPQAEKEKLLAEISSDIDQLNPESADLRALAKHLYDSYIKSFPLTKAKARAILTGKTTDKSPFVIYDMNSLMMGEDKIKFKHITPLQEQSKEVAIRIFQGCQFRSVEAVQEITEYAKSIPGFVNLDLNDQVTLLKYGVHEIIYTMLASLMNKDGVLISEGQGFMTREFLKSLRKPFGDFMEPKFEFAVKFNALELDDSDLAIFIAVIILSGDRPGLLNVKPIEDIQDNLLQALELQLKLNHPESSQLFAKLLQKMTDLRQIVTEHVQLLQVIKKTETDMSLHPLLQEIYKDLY
Sequence of Glucocorticoid receptor (Homo sapiens) (P04150 whole entry, looked up): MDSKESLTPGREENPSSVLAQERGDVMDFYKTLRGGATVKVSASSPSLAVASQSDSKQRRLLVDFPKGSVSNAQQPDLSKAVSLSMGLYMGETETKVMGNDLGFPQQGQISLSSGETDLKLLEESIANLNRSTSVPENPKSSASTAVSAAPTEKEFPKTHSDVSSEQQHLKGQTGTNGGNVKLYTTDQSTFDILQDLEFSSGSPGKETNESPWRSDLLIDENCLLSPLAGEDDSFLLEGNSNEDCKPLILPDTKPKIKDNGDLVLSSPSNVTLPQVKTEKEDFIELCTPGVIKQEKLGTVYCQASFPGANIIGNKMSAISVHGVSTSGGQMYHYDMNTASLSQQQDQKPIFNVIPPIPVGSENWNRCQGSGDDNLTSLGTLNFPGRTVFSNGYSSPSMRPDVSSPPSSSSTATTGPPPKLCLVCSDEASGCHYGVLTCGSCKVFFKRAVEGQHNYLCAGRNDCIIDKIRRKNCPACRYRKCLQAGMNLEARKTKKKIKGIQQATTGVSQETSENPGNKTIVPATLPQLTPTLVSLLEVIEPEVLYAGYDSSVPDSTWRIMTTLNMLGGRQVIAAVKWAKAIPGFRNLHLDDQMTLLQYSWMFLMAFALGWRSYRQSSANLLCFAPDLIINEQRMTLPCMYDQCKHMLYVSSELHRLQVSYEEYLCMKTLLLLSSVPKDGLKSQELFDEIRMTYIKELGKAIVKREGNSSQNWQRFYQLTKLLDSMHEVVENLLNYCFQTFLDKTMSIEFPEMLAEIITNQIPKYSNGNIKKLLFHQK
Sequence of Peroxisome proliferator-activated receptor delta (Homo sapiens) (Q03181 whole entry, looked up): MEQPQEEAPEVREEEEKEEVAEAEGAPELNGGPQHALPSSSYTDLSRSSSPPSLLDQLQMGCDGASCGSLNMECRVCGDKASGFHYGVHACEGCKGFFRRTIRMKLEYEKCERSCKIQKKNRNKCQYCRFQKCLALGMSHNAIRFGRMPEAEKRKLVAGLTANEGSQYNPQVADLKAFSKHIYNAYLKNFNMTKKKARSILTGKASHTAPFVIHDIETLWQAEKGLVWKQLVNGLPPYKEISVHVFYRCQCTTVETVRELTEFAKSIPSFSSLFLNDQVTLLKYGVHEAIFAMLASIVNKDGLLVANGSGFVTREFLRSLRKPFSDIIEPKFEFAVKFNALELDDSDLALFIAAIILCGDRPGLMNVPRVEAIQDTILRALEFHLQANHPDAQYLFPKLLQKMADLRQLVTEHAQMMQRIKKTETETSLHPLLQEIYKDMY
Sequence of Estrogen receptor (Homo sapiens) (P03372 whole entry, looked up): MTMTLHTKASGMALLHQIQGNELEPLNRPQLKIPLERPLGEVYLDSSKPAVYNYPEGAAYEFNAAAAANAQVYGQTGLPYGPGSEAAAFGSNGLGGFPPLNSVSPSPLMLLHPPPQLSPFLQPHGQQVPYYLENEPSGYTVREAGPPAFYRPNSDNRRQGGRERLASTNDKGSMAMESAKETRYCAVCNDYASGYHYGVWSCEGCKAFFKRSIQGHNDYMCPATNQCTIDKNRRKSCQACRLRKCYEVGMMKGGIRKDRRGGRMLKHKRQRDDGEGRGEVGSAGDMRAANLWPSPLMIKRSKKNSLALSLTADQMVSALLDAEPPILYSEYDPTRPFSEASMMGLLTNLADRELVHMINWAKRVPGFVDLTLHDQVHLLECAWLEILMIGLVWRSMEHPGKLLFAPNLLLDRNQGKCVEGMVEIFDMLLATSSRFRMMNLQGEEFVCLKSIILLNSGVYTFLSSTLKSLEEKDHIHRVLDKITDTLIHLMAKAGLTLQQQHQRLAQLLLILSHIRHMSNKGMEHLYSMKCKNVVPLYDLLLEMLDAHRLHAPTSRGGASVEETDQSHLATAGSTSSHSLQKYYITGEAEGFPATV

Consider `c1ccc(OCC2CO2)cc1` (centres undefined), for which the Potency in test [1] and in test [2] was > 92 µM (inactive) in each case. The Potency entry in test [3], in [4], in [8], in test [9] and in test [10] was “inactive” in each case. Moreover, the activation in [5] is -7.97% (inactive). The result in test [6] and in test [7] was inactive.

`CC(C)CC(C)N` (centres undefined): the Potency in test [1] and in test [2] was > 92 µM (inactive) throughout. Further, the Potency result in [11], in test [3], in test [13], in test [14], in test [17] and in test [9] was “inactive” throughout. In test [10], the Potency result was “inactive”. For the same compound, the result in test [12], in test [6], in test [16] and in test [7] was inactive. For the same compound, the max response in [15] is -20.2%. Also, in test [18], the activation was 0.111% (inactive).

Take `c1ccc(P(c2ccccc2)c2ccccc2)cc1`: the Potency was > 92 µM (inactive) in [1], > 92 µM (inactive) in [2], 25.1 µM (active) in test [11] and 37.6 µM (active) in test [8]. In addition, the Potency result in [3], in test [4], in test [13], in [14], in test [17] and in test [9] was “inactive” in each case. In test [10], the Potency entry was “inactive”. Further, the result in test [12], in [6], in test [16] and in [7] was inactive. The activation in [5] is 1.22% (inactive); in test [18], 0.491% (inactive). Further, the max response in [15] is 58.2%.

On to `Oc1ccc(Cl)c(Cl)c1Cl`, for which the Potency in test [1] is > 92 µM (inactive); in test [2] it was > 92 µM (inactive); in test [8], 42.2 µM (active). The Potency entry in test [3], in test [4], in test [17] and in test [10] was “inactive” each time. The result in test [12], in test [6] and in test [7] was inactive. In addition, the activation in test [5] was 6.93% (inactive).

In the case of `Nc1cc(Cl)ccc1O`, the Potency in test [19] was > 92 µM (inactive); in test [2], > 92 µM (inactive); in [8], 10.6 µM (active); in [9], 33.5 µM (active); in test [18], 44.7 µM (active); in test [10] it was 21.1 µM (active). Besides, the Potency entry in [3], in test [4], in test [13] and in [14] was “inactive” throughout. The outcome in test [12], in [6] and in [16] was inactive. In test [5], the activation is 3.82% (inactive). Further, the max response in [15] is -44.8%.

With `Clc1ccc(C(c2ccccc2Cl)C(Cl)(Cl)Cl)cc1` (centres undefined), the Potency in test [19] was > 92 µM (inactive); in test [8], 75 µM (active) and 61.1 µM (active). The outcome in test [12] and in test [6] was inactive. For the same compound, the Potency entry in test [4] and in [17] was “inactive” throughout. The activation was 1.13% (inactive) in [5]; -0.21% (inactive) and -0.331% (inactive) in test [18].

Consider `CC(C)(C)OOC(=O)c1ccccc1`, for which the Potency in test [19] is > 92 µM (inactive). In addition, the activity change, negative = cytotoxicity in [11] was -137% (active). Also, the Potency entry in test [3], in test [4], in [8] and in test [9] was “inactive” in each case. Moreover, the activation in test [5] was 1.21% (inactive) and -1.74% (inactive); in [18], -1.19% (inactive) and 0.23% (inactive). Further, the outcome in test [6], in test [16], in [7] and in test [20] was inactive. The max response in [15] is -0.545%.

`Nn1cnnc1`: the Potency in test [1] and in [2] was > 92 µM (inactive) in each case. The Potency result in test [3], in test [4], in test [13], in [14], in [17] and in [10] was “inactive” each time. In addition, the compound was classed as inactive in test [12], in test [6], in test [16] and in [20]. The activation is -5.65% (inactive) in test [5] and 0.198% (inactive) in test [18]. For the same compound, the max response in [15] is -17.8%.

For `CN(C)c1ccc(N=Nc2ccccc2)cc1`, the Potency in test [19] is > 92 µM (inactive); in test [8] it was 37.6 µM (active); in [18] it was 44.7 µM (active). The compound was classed as inactive in test [12], in test [16], in test [7] and in test [20]. Moreover, the activation in test [5] is 0.929% (inactive). Also, the max response in [15] was -40.3%.
